Data as given in the supplement of paper PMC11001985.

Compound: C#CCNC(=O)CCSSCCC(=O)NCCc1ccc(C=O)c(C=O)c1
Assay: lysine labeling ratio R10:1 (500 µM / 50 µM probe), SILAC-ABPP in living cells; higher = lower intrinsic lysine reactivity toward the probe, active = 2 or less
Conditions: HeLa; probe concentrations 500 vs 50 µM
Summary of the method: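 In PBS at room temperature, living HeLa cells grown with SILAC light or heavy labels were treated with 50 µM or 500 µM of an alkyne-tagged, disulfide-linked lysine probe, with label swaps in both directions. Analysis was by LC-MS/MS on a TIMS-TOF Pro after click to biotin-azide, neutravidin capture and DTT release. For each lysine, R is the median across forward and reverse replicates of the filtered median high-probe/low-probe MS1 peptide ratio, capped at 20.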

Sequence of UniProt Q14517 (Q14517 whole entry): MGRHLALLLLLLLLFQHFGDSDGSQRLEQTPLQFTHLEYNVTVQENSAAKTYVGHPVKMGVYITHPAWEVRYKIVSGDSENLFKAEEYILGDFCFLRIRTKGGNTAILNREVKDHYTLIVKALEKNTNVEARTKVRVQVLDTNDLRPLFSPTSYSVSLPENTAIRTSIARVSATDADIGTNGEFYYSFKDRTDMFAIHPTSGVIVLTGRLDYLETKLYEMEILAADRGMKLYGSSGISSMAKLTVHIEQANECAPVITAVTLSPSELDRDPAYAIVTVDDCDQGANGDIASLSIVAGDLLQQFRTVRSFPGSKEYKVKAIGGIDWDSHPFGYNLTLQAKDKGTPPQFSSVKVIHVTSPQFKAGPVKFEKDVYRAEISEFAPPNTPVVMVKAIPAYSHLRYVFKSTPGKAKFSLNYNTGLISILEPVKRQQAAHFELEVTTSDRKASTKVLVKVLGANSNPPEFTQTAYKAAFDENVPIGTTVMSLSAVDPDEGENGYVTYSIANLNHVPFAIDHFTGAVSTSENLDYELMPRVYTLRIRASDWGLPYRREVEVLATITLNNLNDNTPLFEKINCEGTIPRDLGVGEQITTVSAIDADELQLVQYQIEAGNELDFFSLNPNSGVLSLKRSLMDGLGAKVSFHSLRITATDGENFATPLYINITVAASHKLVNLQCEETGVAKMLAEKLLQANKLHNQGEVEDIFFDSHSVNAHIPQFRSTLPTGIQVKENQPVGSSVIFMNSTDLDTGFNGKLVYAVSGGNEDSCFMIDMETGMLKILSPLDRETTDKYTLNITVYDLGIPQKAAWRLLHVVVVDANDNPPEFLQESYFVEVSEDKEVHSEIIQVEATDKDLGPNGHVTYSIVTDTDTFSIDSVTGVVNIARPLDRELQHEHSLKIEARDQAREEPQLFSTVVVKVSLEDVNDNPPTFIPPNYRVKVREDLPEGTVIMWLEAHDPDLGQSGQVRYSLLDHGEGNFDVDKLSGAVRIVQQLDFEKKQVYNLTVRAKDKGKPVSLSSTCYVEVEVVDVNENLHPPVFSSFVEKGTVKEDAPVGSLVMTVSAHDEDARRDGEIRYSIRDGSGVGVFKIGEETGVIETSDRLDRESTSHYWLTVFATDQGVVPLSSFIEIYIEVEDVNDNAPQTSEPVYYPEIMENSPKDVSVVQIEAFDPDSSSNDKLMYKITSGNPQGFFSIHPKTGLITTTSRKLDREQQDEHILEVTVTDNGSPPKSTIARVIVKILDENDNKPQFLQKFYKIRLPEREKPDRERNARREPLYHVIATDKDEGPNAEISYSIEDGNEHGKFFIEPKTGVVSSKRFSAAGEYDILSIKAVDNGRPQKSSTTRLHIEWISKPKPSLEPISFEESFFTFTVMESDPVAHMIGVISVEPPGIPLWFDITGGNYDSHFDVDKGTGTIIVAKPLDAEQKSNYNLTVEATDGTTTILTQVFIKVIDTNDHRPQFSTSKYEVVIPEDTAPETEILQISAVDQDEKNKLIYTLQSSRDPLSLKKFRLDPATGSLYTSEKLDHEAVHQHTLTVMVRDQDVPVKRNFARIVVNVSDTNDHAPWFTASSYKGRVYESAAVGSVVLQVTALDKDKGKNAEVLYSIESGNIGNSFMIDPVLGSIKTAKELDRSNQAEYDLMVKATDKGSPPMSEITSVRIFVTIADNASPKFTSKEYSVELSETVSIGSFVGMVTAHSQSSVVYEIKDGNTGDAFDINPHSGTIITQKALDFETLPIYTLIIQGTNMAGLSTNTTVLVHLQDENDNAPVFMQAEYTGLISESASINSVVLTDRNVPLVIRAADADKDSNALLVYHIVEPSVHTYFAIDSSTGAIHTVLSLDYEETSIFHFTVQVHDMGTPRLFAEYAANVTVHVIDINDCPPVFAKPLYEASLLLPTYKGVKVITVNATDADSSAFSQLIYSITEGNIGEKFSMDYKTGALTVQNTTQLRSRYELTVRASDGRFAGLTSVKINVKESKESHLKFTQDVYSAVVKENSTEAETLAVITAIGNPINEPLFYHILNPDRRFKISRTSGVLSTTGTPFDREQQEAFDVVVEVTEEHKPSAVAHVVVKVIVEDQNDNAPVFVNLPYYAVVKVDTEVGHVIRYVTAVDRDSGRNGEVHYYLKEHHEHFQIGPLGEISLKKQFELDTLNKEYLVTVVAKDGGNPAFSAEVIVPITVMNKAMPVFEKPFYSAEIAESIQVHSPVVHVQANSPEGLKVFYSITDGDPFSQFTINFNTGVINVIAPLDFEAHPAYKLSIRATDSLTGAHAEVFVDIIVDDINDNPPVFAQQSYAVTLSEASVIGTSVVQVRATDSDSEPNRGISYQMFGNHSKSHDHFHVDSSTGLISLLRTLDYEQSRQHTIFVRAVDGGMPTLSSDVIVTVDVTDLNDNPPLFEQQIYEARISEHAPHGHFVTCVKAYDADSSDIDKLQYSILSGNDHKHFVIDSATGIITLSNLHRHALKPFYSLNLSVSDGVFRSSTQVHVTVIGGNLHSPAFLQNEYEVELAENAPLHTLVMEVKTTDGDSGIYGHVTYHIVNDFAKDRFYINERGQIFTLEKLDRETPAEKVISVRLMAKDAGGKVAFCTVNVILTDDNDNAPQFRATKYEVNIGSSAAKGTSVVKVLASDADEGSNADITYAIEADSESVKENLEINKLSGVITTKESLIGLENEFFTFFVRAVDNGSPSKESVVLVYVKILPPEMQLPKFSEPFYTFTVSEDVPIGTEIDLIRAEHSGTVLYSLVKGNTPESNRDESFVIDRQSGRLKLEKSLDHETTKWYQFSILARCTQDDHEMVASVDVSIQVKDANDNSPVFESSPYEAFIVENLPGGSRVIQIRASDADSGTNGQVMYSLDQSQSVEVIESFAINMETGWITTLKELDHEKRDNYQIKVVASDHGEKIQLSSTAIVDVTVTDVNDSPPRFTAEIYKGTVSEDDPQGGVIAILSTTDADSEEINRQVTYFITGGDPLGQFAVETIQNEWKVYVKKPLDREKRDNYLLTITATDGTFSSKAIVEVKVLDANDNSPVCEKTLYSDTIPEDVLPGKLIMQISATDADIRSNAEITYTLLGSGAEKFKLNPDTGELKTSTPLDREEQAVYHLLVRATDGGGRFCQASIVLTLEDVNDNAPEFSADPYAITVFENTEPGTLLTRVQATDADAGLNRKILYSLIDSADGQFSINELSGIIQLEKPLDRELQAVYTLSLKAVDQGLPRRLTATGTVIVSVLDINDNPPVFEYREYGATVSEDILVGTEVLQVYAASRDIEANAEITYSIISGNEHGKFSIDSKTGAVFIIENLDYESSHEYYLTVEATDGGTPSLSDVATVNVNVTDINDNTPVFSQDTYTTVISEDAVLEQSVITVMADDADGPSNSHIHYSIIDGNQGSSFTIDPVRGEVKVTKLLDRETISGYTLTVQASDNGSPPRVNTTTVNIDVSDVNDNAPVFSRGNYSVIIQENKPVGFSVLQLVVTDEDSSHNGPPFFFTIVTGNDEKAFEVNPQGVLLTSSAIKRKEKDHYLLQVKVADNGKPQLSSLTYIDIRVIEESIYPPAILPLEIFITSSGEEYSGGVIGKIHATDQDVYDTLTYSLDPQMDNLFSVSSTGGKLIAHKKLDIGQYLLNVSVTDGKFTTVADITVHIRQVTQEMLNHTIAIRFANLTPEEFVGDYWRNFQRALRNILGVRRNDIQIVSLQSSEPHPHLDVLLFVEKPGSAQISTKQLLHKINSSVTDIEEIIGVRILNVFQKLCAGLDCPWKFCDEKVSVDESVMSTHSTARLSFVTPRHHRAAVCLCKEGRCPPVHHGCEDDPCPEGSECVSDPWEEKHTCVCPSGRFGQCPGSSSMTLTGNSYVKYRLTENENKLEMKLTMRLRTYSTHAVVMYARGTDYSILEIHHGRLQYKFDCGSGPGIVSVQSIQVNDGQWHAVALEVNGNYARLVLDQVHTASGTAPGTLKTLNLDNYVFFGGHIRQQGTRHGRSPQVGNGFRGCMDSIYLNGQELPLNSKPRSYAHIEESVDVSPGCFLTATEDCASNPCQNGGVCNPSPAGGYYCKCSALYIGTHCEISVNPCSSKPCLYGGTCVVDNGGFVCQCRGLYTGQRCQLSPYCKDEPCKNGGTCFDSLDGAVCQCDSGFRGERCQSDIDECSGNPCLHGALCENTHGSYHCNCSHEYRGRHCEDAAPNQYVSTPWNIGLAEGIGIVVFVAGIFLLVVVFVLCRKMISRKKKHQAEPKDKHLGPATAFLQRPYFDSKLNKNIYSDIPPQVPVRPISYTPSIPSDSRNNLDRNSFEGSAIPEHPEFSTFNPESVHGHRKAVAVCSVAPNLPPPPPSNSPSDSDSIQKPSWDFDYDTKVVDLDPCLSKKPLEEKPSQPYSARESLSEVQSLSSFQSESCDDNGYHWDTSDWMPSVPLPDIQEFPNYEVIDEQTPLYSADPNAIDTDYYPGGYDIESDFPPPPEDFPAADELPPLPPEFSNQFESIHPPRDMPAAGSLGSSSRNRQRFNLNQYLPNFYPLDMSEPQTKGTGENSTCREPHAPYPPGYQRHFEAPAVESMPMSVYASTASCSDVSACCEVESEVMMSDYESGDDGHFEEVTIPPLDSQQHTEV
Sequence of UniProt P31947 (P31947 whole entry): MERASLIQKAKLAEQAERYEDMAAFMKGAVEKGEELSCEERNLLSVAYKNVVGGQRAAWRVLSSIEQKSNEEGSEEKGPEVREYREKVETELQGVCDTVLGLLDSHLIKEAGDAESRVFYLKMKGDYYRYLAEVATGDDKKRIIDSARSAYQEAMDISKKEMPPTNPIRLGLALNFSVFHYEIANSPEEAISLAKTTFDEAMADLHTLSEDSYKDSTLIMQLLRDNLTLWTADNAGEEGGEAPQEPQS
Sequence of UniProt Q14964 (Q14964 whole entry): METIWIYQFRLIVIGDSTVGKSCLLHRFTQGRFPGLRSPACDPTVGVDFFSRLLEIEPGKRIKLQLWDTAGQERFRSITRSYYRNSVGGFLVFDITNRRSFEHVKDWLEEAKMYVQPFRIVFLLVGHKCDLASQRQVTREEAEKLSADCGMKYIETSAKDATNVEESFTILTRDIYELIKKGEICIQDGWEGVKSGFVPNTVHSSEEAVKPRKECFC

Lysine labeling ratio R10:1, active:
UniProt Q9NYU2 (lysine site: K356) 1.45, ARHGDIA (lysine site: K52) (UniProt P52565) 1.66, FRAS1 (lysine site: K211) (UniProt Q86XX4) 1.36, UniProt Q9BZM4 (lysine site: K192) 1.43, F13A1 (lysine site: K258) (UniProt P00488) 1.15, PLS3 (lysine site: K335) (UniProt P13797) 0.765, CCT3 (lysine site: K249) (UniProt P49368) 1.76, ARHGAP17 (lysine site: K9) (UniProt Q68EM7) 1.92, FN1 (lysine site: K149) (UniProt P02751) 1.99, UniProt Q16363 (lysine site: K682) 1.54, FAT1 (lysine site: K3783) (UniProt Q14517) 1.6, UniProt P62829 (lysine site: K123) 0.877

Lysine labeling ratio R10:1, inactive:
CKAP4 (lysine site: K301) (UniProt Q07065) 2.85, HSPD1 (lysine site: K133) (UniProt P10809) 3.96, EEF1G (lysine site: K434) (UniProt P26641) 3.73, RBMX (lysine site: K163) (UniProt P38159) 3.88, SPTBN1 (lysine site: K832) (UniProt Q01082) 2.42, MYH9 (lysine site: K299) (UniProt P35579) 2.23, GSN (lysine site: K193) (UniProt P06396) 2.07, TXN (lysine site: K96) (UniProt P10599) 2.11, MET (lysine site: K189) (UniProt P08581) 3.58, SLC25A5 (lysine site: K245) (UniProt P05141) 2.26, FAT1 (lysine site: K1542) (UniProt Q14517) 2.78, UniProt P62826 (lysine site: K71) 2.74, KIRREL (lysine site: K410) (UniProt Q96J84) 2.51, UniProt Q14964 (lysine site: K63) 2.17, FBL (lysine site: K131) (UniProt P22087) 2.15, WNT5A (lysine site: K171) (UniProt P41221) 3.57, SFN (lysine site: K49) (UniProt P31947) 5.33, ITGA6 (lysine site: K404) (UniProt P23229) 6.64, ALDOA (lysine site: K13) (UniProt P04075) 8.82, UniProt P02533 (lysine site: K251) 5.36, ITGA5 (lysine site: K910) (UniProt P08648) 3.88, SERPINH1 (lysine site: K410) (UniProt P50454) 4.84, FLNB (lysine site: K1005) (UniProt O75369) 4.49, HSP90B1 (lysine site: K630) (UniProt P14625) 2.66, PDCD6IP (lysine site: K285) (UniProt Q8WUM4) 15.7, GAPDH (lysine site: K334) (UniProt P04406) 5.36, IGF2R (lysine site: K1104) (UniProt P11717) 3.26, CD44 (lysine site: K38) (UniProt P16070) 5.01
